In a collection of fitness landscapes (doi:10.1016/j.celrep.2020.107928):
In all, about 81,000 sequences were measured (“one-hybrid fitness for binding NBS DNA”: median about -0.1, highest 2% from about 0.36 on). The full list was thinned out, with the highest values kept by preference.

B1: Caulobacter ParB omega fusion; a variant is named by its letters at X, in order, B8GW30 (parent)
chain: MESVVVGEPGMSEGRRGLGRGLSALLGEVDAAPAQAPGEQLGGSREAPIEILQRNPDQPRRTFREEDLEDLSNSIREKGVLQPILVRPSPDTAGEYQIVAGERAWRAAQRAGLKTVPIMVRELDDLAVLEIGIIENVQRADLNVLEEALSYKVLMEKFERTQENIAQTIGKSXSHVANXMRLLXLPDEVQSYLVSGELTAXHARAIAAAADPVALAKQIIEGGLSVRETEALARKAPNLSAGKSKGGRPPRVKDTDTQALESDLSSVLGLDVSIDHRGSTGTLTITYATLEQLDDLCNRLTRGI

Variants of: B1
Assay: one-hybrid fitness for binding NBS DNA (the Noc-binding site; scaled: cognate 1, non-cognate 0); higher = stronger binding
Details: with NBS DNA site
Outline: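 The reporter was HIS3, with the binding site 19 bp from the promoter, in E. coli USO used for bacterial one-hybrid selection of Caulobacter ParB libraries with four specificity codons randomised. Growth was on M9 lacking histidine, with 0.1 mM IPTG and 5 mM 3-AT, for 48 hours at 37°C. Illumina sequencing covered plasmids before and after selection; three replicate libraries were pooled and variants with under 10 reads dropped. A fitness score is the log change in variant-to-wild-type read ratio, rescaled to the cognate and non-cognate references.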

one-hybrid fitness for binding NBS DNA, 0.523:
KKKR

one-hybrid fitness for binding NBS DNA, 0.376:
QARV

one-hybrid fitness for binding NBS DNA, 0.447:
SFQV

one-hybrid fitness for binding NBS DNA, 0.366:
WYCV

one-hybrid fitness for binding NBS DNA, ≤ 0.2:
RIRP
RIWP
RIND
RIWD
DTYS
SANL
RGWI
YSMI
YTKY
IQNI
RIHN
RIHD
NKNM
IYIV
IYVV
WYVV
QYVV
QYYV
WYRV
QYSV
QYDV
YGDI
FTRD
NWLT
YDPL
LENS
ALND
TGNW
NKKT
KTVR
KHVR
KHKS
KTKP
KKVR
KKVT
SSSH
GTSM
MDYV
FTRY
SQTT
RWDE
GLVI
CLLR
SYYR
FWDR
SYVR
DYKR
FWPP
KYYR
KMVR
RDNL
KNNH
FMCG
KYLR
VTMQ
RNIC
AMWM
TRYP
RGPH
VTSA
MRFI
CKWS
KKVS
NQKR
KPKR
DQKR
FPKR
KKKN
YLQM
MIYY
WSMT
YVTI
WDTC
QSSV
QMYV
QAYV
QSYV
QADV
QCSV
QMDV
QSDV
RQRI
SPGV
RRPE
QMVE
VKVA
CPHR
FHQR
QPQV
QCAV
DFQV
QCCV
QPCV
QCQV
SFRV
SHME
HLRR
GKSS
ALAR
NTES
QCYV
QKDV
QPRV
QSGV
QTDV
QKYV
QTYV
LALN
NRHK
IQAC
EASL
KDSS
WRLM

one-hybrid fitness for binding NBS DNA, 0.396:
KHKR
QSRV

one-hybrid fitness for binding NBS DNA, 0.372:
QYKV

one-hybrid fitness for binding NBS DNA, 0.397:
KCKR
QRQV

one-hybrid fitness for binding NBS DNA, 0.424:
QRAV

one-hybrid fitness for binding NBS DNA, 0.378:
SYKR

one-hybrid fitness for binding NBS DNA, 0.275:
QRFV

one-hybrid fitness for binding NBS DNA, 0.201:
NMKR

one-hybrid fitness for binding NBS DNA, 0.427:
KKKT

one-hybrid fitness for binding NBS DNA, 0.425:
KKKS
KQKR

one-hybrid fitness for binding NBS DNA, 0.576:
QTRV

one-hybrid fitness for binding NBS DNA, 0.392:
QYRV
FCKR

one-hybrid fitness for binding NBS DNA, 0.56:
RIRS

one-hybrid fitness for binding NBS DNA, 0.445:
RINS

one-hybrid fitness for binding NBS DNA, 0.237:
QYAA

one-hybrid fitness for binding NBS DNA, 0.381:
RIHS

one-hybrid fitness for binding NBS DNA, 0.388:
QRSV

one-hybrid fitness for binding NBS DNA, 0.41:
IYPV
QKRV

one-hybrid fitness for binding NBS DNA, 0.4:
KMKR

one-hybrid fitness for binding NBS DNA, 0.45:
QMRV

one-hybrid fitness for binding NBS DNA, 0.486:
FWPR

one-hybrid fitness for binding NBS DNA, 0.221:
QCGV

one-hybrid fitness for binding NBS DNA, 0.555:
KTKR

one-hybrid fitness for binding NBS DNA, 0.452:
QRGV

one-hybrid fitness for binding NBS DNA, 0.214:
RIFS

one-hybrid fitness for binding NBS DNA, 0.525:
QCRV

one-hybrid fitness for binding NBS DNA, 0.218:
FSKR

one-hybrid fitness for binding NBS DNA, 0.342:
KSKR

one-hybrid fitness for binding NBS DNA, 0.414:
KYKR

one-hybrid fitness for binding NBS DNA, 0.406:
QRCV

one-hybrid fitness for binding NBS DNA, 0.3:
NKKR

one-hybrid fitness for binding NBS DNA, 0.318:
QVST
